This is one part of a sample in which hits are shown more often than they occur.
Choline anaer gr = inhibitors of anaerobic choline-dependent gram-negative bacterial growth | Gram-negative bacterium anaerobic choline minimal medium, absorbance growth; active compounds read low | calls only | 0.2% of 55,000 active; call rule not given here
* hit, by the source's call; i = inactive; + = active, no number; ! = not active in a repeat.

SMILES | Choline anaer gr
CC(C)(O/N=C(\C(=O)N[C@@H]1C(=O)N2C(C(=O)[O-])=C(C[n+]3ccccc3)CS[C@H]12)c1csc(N)n1)C(=O)O | i
CCc1cc(Cl)c(OC)c(C(=O)NC[C@@H]2CCCN2CC)c1O | +!
O=C(CC1CCCC1)N1CCN(Cc2noc(-c3ccccc3)n2)CC1 | i
O=C(CSc1nc2nc[nH]c2c(=O)[nH]1)NC1CCS(=O)(=O)C1 (stereo unspecified) | i
CCc1ccc(NC(=O)CSc2nc(-c3ccc(C(C)C)cc3)no2)cc1 | i
O=C(CC1CC1)N1CCCN(Cc2noc(-c3ccccc3)n2)CC1 | +
OCC1O[C@H](O)C(Cl)C(O)C1O (stereo partly specified) | i
Cc1noc(C)c1C1CCCN1C(=O)c1cc(C2CC2)on1 (stereo unspecified) | +
CC/C=C\C/C=C\C/C=C\CCCCCCCC(=O)O | i
CC(C)NC(=O)N1CCCC1c1cc(C(C)C)no1 (stereo unspecified) | i
CCCCN(CCCC)S(=O)(=O)c1cc2c(cc1C)NC(=O)CO2 | i
CCn1c(CN(c2ccc(F)cc2)S(C)(=O)=O)nnc1SCC(=O)c1ccccc1 | i
Cc1cc(C(=O)N2CCCN(C)CC2)c(C)n1CCN1CCCCC1 | i
CC/C=C\C/C=C\C/C=C\C/C=C\C/C=C\CCCC(=O)O | +
c1ccc(SCc2nnc3sc(-c4cccnc4)nn23)cc1 | +
CC(C)c1nnc(-c2ccc(S(=O)(=O)N3CCCCC3)o2)o1 | i
CCCCC/C=C\C/C=C\C/C=C\CCCCCCC(=O)O | i
O=C1CCSc2c1cccc2C(=O)N1CCN(c2ccccn2)CC1 | i
O=c1ccc(N2CCCN(S(=O)(=O)c3ccc(F)c(F)c3)CC2)nn1-c1ccc(F)cc1 | i
O=C(NCCc1cscn1)[C@H]1CSCN1C(=O)c1ccc(Br)o1 | i
NC[C@@H]1O[C@H](C23CC4CC(CC(C4)C2)C3)Cc2c1ccc(O)c2O | +!
CC(C)=CCC/C(C)=C/CC/C(C)=C/CSCC(=O)O | +
c1nc2c(c(N3CCC(N4CCCCC4)CC3)n1)CCC2 | +
CCCC(=O)N1CCCC1C(=O)N1CCCCC1C (stereo unspecified) | +
CC1(C)S[C@@H]2[C@H](NC(=O)Cc3ccccc3)C(=O)N2[C@H]1C(=O)O | i
SMILES | Choline anaer gr
CN1CCN(CCNc2nc(C3CC3)nc3c2CCC3)CC1 | i
c1cc(-c2nnc(CC3CCCC3)o2)ccn1 | i
CCCc1c(C)nc2nc[nH]n2c1=O | i
COC(=O)CNC(=O)N1CCCC1c1cc(C)on1 (stereo unspecified) | i
COc1ccc(-c2nn3c(CSc4ccccc4)nnc3s2)cc1 | i
Cc1cc(C)cc(NC(=O)Nc2cc3c(cc2N2CCCC2)n(C)c(=O)n3C)c1 | i
OCC1O[C@H]([S-])[C@@H](O)C(O)[C@@H]1O.[Au+] (stereo partly specified) | +
O=c1c(N2CCCC2)csc2ccc(F)cc12 | i
Oc1ccc(C2NCCc3c2[nH]c2ccc(Cl)cc32)cc1 (stereo unspecified) | +
COc1cccc(NC(=O)c2cn(-c3cc(-c4noc(C)n4)ccc3C)nc2C)c1 | i
COC(=O)[C@@H](N)CSC/C=C(\C)CC/C=C(\C)CCC=C(C)C | i
Cc1nc(CN2C(=O)COc3ccc(S(=O)(=O)N4CCCC4)cc32)no1 | i
CN(C)CCCn1cc(C2=C(c3c[nH]c4ccccc34)C(=O)NC2=O)c2ccccc21 | +!
O=C(Nc1ccccc1)Nc1nc(CC(=O)N2CCN(c3cccc(Cl)c3)CC2)cs1 | i
CC(=O)Nc1cccc(-c2nc(Cn3c(=O)oc4ccccc43)no2)c1C | i
CC(C)OC(=O)CCC/C=C\C[C@@H]1[C@@H](/C=C/C(=O)COc2cccc(C(F)(F)F)c2)[C@H](O)C[C@@H]1O | i
Cc1nc(-c2cc(S(=O)(=O)NCC(=O)NCc3ccc4c(c3)OCO4)c(C)s2)no1 | i
CN(C)c1cccc(-c2nn3c(CSc4ccccc4)nnc3s2)c1 | i
O=C(Cn1cnc2c(nc3n2CCCCC3)c1=O)N1CCOCC1 | i
Cc1ccc(NS(=O)(=O)c2cn(C)cn2)cc1F | i
Cc1onc(-c2ccccc2Cl)c1C(=O)N[C@@H]1C(=O)N2[C@@H]1SC(C)(C)[C@@H]2C(=O)O | +
CO[C@H]1/C=C/O[C@@]2(C)Oc3c(C)c(O)c4c(O)c(c(/C=N/N5CCN(C)CC5)c(O)c4c3C2=O)NC(=O)/C(C)=C\C=C\[C@H](C)[C@H](O)[C@@H](C)[C@@H](O)[C@@H](C)[C@H](OC(C)=O)[C@@H]1C | +!
Oc1ccc(C2NCCc3c2[nH]c2ccc(Cl)cc32)cc1O (stereo unspecified) | i
O=C(Nc1cccc(C(=O)N2CCCC2)c1)c1nsc2ccccc12 | i
COc1ccc(C(=O)Nc2sc3c(c2-c2nc4ccccc4s2)CCN(C(C)C)C3)cc1OC | +
SMILES | Choline anaer gr
Cc1cc(N2CCC(C)CC2)nc2ccc(NC(=O)CCC(=O)N3CCCCC3C)cc12 (stereo unspecified) | i
CC(C)OC(=O)CCC/C=C\C[C@@H]1[C@@H](/C=C/[C@H](O)CCc2ccccc2)[C@H](O)C[C@@H]1O | +
Cc1nn(C)c2nc(OC(C)C(=O)N3CCN(c4ccccc4)CC3)cc(C(F)(F)F)c12 (stereo unspecified) | i
c1ccc(-c2noc(C3COc4ccccc4O3)n2)cc1 (stereo unspecified) | i
CN1CCN(c2cc3c(nn2)Oc2cc(N)ccc2N3C)CC1 | i
O=S(=O)(c1ccc(Br)cc1)N1CCN(c2ccc(N3CCCC3)nn2)CC1 | i
CC(C)c1ccc(-c2noc(SCC(=O)N3CCN(c4ccccc4)CC3)n2)cc1 | i
O=C(NCCc1csc(-c2ccccc2)n1)[C@H]1CCCN1C(=O)Cc1cccc(F)c1 | i
CC1=NS(=O)(=O)c2cccnc2N1c1ccc(F)cc1 | i
COc1ccc2c(c1)c(C1=C(c3c[nH]c4ccccc34)C(=O)NC1=O)cn2CCCN(C)C | i
Cc1ccc(S(=O)(=O)C=CC#N)cc1 | i
CCCCC/C=C\C/C=C\C/C=C\C/C=C\CCCCCC(=O)O | i
Cc1onc(-c2c(F)cccc2Cl)c1C(=O)N[C@@H]1C(=O)N2C(C(=O)O)C(C)(C)S[C@H]12 (stereo partly specified) | i
CCCN1CCc2nc(NC(=O)c3ccc(S(=O)(=O)N4CCc5ccccc5C4)cc3)sc2C1 | i
O=C(Nc1nc2ccccc2s1)c1ccc(S(=O)(=O)N2CCc3ccccc3C2)cc1 | i
OC[C@H]1O[C@H](O[C@H]2[C@H](O)[C@@H](O)[C@H](O)O[C@@H]2CO)[C@H](O)[C@@H](O)[C@@H]1O | i
CCCCC/C=C\C/C=C\CCCCCCCC(=O)O | i
Cn1c(-c2nnc(SCC(=O)Nc3ccc4c(c3)OCO4)o2)cc2ccccc21 | i
Cn1c(=O)[nH]c(=O)c2c(C3C(=O)Nc4ccccc43)c(-c3ccc(Br)cc3)[nH]c21 (stereo unspecified) | i
CCn1c(CN(c2ccc(F)cc2)S(C)(=O)=O)nnc1SCC(=O)Nc1ccc(F)cc1F | +
Nc1nc(Cl)nc2c1ncn2[C@H]1C[C@H](O)[C@@H](CO)O1 | i
C#CCSc1nn2c(=O)c(C)nnc2s1 | i
Cc1nc(OCC(=O)Nc2ccc(F)cc2F)c2ccccc2n1 | +
Cc1noc(C(=O)N2CCCCC2C)c1Cl (stereo unspecified) | i
O=C(NC1CCCCC1)C1CCCN(c2nccn3nc(-c4cccc(Cl)c4)cc23)C1 (stereo unspecified) | i
SMILES | Choline anaer gr
Clc1cccc(-c2noc3ncnc(NCc4ccc5c(c4)OCO5)c23)c1 | i
COc1ccc(-c2nn3c(=O)cc(CNC(=O)Nc4ccc(OC)cc4OC)nc3s2)cc1 | i
O=C(CCC1=NS(=O)(=O)c2ccccc2N1)NC1CCN(Cc2ccccc2)CC1 | i
Cc1cc(C)cc(C(=O)N2CCN(c3nc(C)cc(N4CCN(C)CC4)n3)CC2)c1 | i
COc1cccc(-c2csc(-c3c(N)c(C(=O)c4ccc(F)cc4)n4ccccc34)n2)c1 | i
COCC1=C(C(=O)OC(C)OC(=O)OC(C)C)N2C(=O)C(NC(=O)C(=NOC)c3csc(N)n3)C2SC1 (stereo unspecified) | i
